Calls of active or inactive are those of the source. How the source made its calls: active means hit-call score of the fitted dose curve at least 0.9, where 1 is the maximum; inactive means score below 0.9.

Chain of human Src Tyrosine Kinase, SRC (gene 6714) (P12931 whole entry, looked up): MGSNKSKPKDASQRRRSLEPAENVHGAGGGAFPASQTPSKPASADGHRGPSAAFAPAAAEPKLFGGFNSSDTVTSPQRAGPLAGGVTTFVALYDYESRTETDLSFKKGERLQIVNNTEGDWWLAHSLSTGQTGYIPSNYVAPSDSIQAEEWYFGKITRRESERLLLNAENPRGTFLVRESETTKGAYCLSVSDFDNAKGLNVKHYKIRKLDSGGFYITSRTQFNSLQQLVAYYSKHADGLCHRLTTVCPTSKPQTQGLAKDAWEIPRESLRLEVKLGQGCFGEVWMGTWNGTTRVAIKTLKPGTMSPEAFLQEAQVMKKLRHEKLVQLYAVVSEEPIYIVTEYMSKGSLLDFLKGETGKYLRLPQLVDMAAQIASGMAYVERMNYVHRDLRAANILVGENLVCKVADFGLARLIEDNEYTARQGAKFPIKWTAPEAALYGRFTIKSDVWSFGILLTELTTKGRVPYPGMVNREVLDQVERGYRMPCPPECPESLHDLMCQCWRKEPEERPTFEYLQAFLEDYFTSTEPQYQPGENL

The experiment has as its target human Src Tyrosine Kinase, SRC (gene 6714) (UniProt P12931). Put plainly: ERF_FR_ENZ_hSRC: Eurofins (ERF) Enzymatic Radiometric [Km ATP] KinaseProfiler LeadHunter Assay for human Src Tyrosine Kinase. Here is the method:
ERF_FR_ENZ_hSRC is a biochemical, single-readout assay that uses extracted gene-proteins in a cell-free assay. Measurements were taken 0.16 hour after chemical dosing in a 96-well plate. See Src Human TK Kinase Enzymatic LANCE Assay [Km ATP], Cerep.ERF_FR_ENZ_hSRC is an assay component calculated from the ERF_FR_ENZ_hSRC assay. It is designed to measure enzyme activity using a type of enzyme reporter as detected by fluorescence intensity with LANCE technology.Data from the assay component ERF_FR_ENZ_hSRC was analyzed at the assay endpoint, ERF_FR_ENZ_hSRC, in the positive analysis fitting direction relative to DMSO as the negative control and baseline of activity. Using a type of enzyme reporter, loss-of-signal activity can be used to understand changes in enzymatic activity as they relate to gene SRC. To generalize the intended target to other relatable targets, this assay endpoint is annotated to the kinase intended target family, where the subfamily is non-receptor tyrosine kinase.
c-Src (h) is incubated with 8 mM MOPS pH 7.0, 0.2 mM EDTA, 250 uM […] (Cdc2 peptide), 10 mM MgAcetate and [gamma-33P]-ATP (specific activity and concentration as required). The reaction is initiated by the addition of the Mg/ATP mix. After incubation for 40 minutes at room temperature, the reaction is stopped by the addition of phosphoric acid to a concentration of 0.5%. […]
Turning to `O=C(/C=C/c1ccc(O)cc1)CC(=O)/C=C/c1ccc(O)cc1`, the result was inactive.

The values above are taken from PubChem BioAssay AID2284108 (EPA ToxCast).
